Hits are enriched below; roughly 2.2% of the tested compounds scored in any of these assays.
Beta cell apopt – inhibitors of cytokine-induced beta cell apoptosis, primary screen, luminescence; INS-1E cytokine-induced death, ATP luminescence, 48 h; percent of positive-control rescue, neutral wells zero; actives 0.8% (n = 300,000); protection from apoptosis, % (test concentration not listed);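 active = Every replicate reaches about 75%, or at least half do and their mean reaches it too, limit read from the data; inconclusive = At least half of replicates reach the limit but their mean does not; inactive = Under half of replicates reach the limit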;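 note: higher means more ATP so stronger rescue from cytokine killing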
CSC inhib – cancer stem cell viability inhibitors, primary screen, luminescence; cancer stem cell-like cells viability; inhibition, % at 7.5 µM; actives 1.1% (n = 300,000); AID 2717, 2010; in the data active = inhibition above about 75%; inconclusive = no clear call, values can overlap the other calls; tested in HMLE shEcad cells
PfHsp90 yeast 2 – growth inhibition of PfHsp90-expressing yeast, primary screen, antimalarial PfHsp90 inhibitor project, S. cerevisiae, BacTiter-Glo luminescence, single point, set 2 | BacTiter-Glo ATP, 48 h; yeast lacking PDR1 and PDR3 efflux regulators | inhibition, % at 9.4 µM | actives 0.32% (n = 310,000) | AID 504621, 2011;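 active = every replicate shows inhibition above about 80%, whatever the replicate mean, limit read from the data; inconclusive = mean inhibition reaches the set limit but some replicate falls short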
Calb FLC – C. albicans growth inhibition with fluconazole, primary screen, CaCi-2 strain, Alamar Blue fluorescence | growth inhibition, % (concentration not given with the values) | AID 1979, 2009 | C. albicans CaCi-2 (fluconazole-resistant clinical isolate) + fluconazole, 48 h | actives 0.57% (n = 300,000);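 active = growth inhibition above about 58% in most replicates, limit read from the data, passing the limit was not always enough; inconclusive = exactly half the replicates above a set limit; inactive = most replicates below a set limit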;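 note: all wells also contain fluconazole at 8 µg/ml as a sub-toxic cotreatment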
Shn3 3UTR inh – reduction of Shn3 3'UTR firefly luciferase signal, primary screen, Schnurri-3 inhibitor project, cell-based, Clone20 osteoblasts, set 2. Clone20 osteoblast Shn3 3'UTR firefly luciferase, 24 h. inhibition, % at 12.5 µM. actives 0.52% (n = 360,000). AID 588674, 2011;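 active = mean inhibition of at least 75% with every replicate also reaching 75%; inconclusive = mean inhibition at least 75% but some replicate below; inactive = mean inhibition below 75%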
Large screens that a line does not name were inactive.

COc1ccc(CCNC(=O)CCc2cc(OC)c(OC)c(OC)c2)cc1OC	none
Cc1ccc(/C(=N\O)c2oc3c(C)c4oc(=O)cc(C)c4cc3c2C)cc1	CSC inhib 105
O=C(Nc1ccccc1OC(F)F)c1ccc(-n2cncn2)c([N+](=O)[O-])c1	none (no result: CSC inhib, PfHsp90 yeast 2)
O=[N+]([O-])c1ccc(Cl)c(S(=O)(=O)/N=C(/c2ccccc2)N2CCOCC2)c1	none
COc1ccc(-c2sc3cc(OC)c(OC)cc3c2-c2ccc(O)cc2)cc1	CSC inhib 137 (no result: Calb FLC)
CC[C@]1(C(=O)OC)[C@H]2C(=O)N(C)C(=O)[C@H]2[C@H]2CN=C(SCC3CC3)N21	none (no result: Beta cell apopt, CSC inhib, Calb FLC)
O=C1NC(Cc2ccc(O)cc2)c2nc3ccc(Br)cc3c(=O)n2-c2ncccc21 (configuration not stated)	none (no result: Beta cell apopt, CSC inhib, PfHsp90 yeast 2, Calb FLC)
CC(=O)NC(CC(=O)NC(C)c1ccc(Cl)cc1Cl)c1ccccc1 (configuration not stated)	none
COc1ccccc1-c1cc(C(=O)NC2CCN(C)CC2)c2ccc(Cl)c(C)c2n1	Beta cell apopt 112, CSC inhib 108
CCOC(=O)C1CCCN(c2cc(C)nc3cc(-c4ccc(Cl)cc4)nn23)C1 (configuration not stated)	none
CCCC(=O)NC(c1ccccc1)c1c(O)ccc2ccccc12 (configuration not stated)	none
Fc1cccc(Cl)c1-c1nnc2ccc3ccccc3n12	Beta cell apopt 101
COc1ccccc1CNC(=S)Nc1ccc2nc(N3CCN(C)CC3)cc(C)c2c1	CSC inhib 80
C(=C\c1ccccc1)/C=N/Nc1nc(N2CCCCC2)nc(N2CCCCC2)n1	Calb FLC 93
O=c1c(C(c2ccccc2)c2c(O)sc3ccccc3c2=O)c(O)sc2ccccc12	CSC inhib 88 (no result: PfHsp90 yeast 2)
O=[N+]([O-])c1ccc(SNc2ccccc2)c([N+](=O)[O-])c1	none (no result: Beta cell apopt, CSC inhib, Calb FLC)
CN(CC(=O)Nc1cccc(F)c1)C(=O)CSc1ccccc1F	none (no result: CSC inhib)
CN(Cc1ccc(OC(F)F)cc1)C(=O)c1cccc(S(=O)(=O)N2CCN(Cc3ccccc3)CC2)c1	Shn3 3UTR inh 89 (no result: Beta cell apopt, CSC inhib, Calb FLC)
CS(=O)(=O)Nc1cccc2cccnc12	none (no result: Calb FLC)
CN(C)c1ccc(C(CNC(=O)c2ccc(-c3ccccc3)cc2)N2CCOCC2)cc1 (configuration not stated)	none (no result: Beta cell apopt, PfHsp90 yeast 2)
COC(=O)c1ccc(N2NC(=O)/C(=C/c3ccc(-c4ccc(Cl)c(C(=O)O)c4)o3)C2=O)cc1	Calb FLC 62 (no result: Beta cell apopt, CSC inhib)
COc1ccc(Nc2nc(-c3ccccc3O)nc3ccccc23)cc1	CSC inhib 81
S=C1Nc2ccccc2CS1	none (no result: Beta cell apopt, CSC inhib, PfHsp90 yeast 2, Calb FLC)
O=C(NCc1cccnc1)/C(=C\c1ccc(-c2ccc(Br)cc2)o1)S(=O)(=O)c1ccccc1	Beta cell apopt 107, Shn3 3UTR inh 96
CCOC(=O)C1=C(COC(=O)c2ccc(OC)c(OC)c2OC)NC(=O)NC1C (configuration not stated)	none
C[C@H](CO)N1C[C@H](C)[C@H](CN(C)C(=O)Nc2cccc(Oc3ccccn3)c2)OCc2cnnn2CCCC1=O	none (no result: Beta cell apopt, CSC inhib, PfHsp90 yeast 2, Calb FLC)
COc1cccc(CNc2nc(NCC3CC3)nc3ccsc23)c1OC	Shn3 3UTR inh 81.7 (no result: Beta cell apopt, CSC inhib, PfHsp90 yeast 2, Calb FLC)
CCOc1cc(/C=C2\C(=O)ON=C2C)ccc1OCc1ccccc1	Shn3 3UTR inh 91
COc1ccc(CCN2C(=O)CC(NNc3ccc([N+](=O)[O-])cc3)C2=O)cc1OC (configuration not stated)	Calb FLC inconclusive (no result: Beta cell apopt, CSC inhib)
CCOc1ccc2nc(NC(=O)c3ccccn3)sc2c1	Beta cell apopt 77, CSC inhib 94
COc1ccc(NC(=O)CCNS(=O)(=O)c2ccccc2F)cc1S(N)(=O)=O	none
Cc1nnc(N/N=C/c2cc([N+](=O)[O-])c(N3CCC(C)CC3)cc2N2CCC(C)CC2)n1N	Beta cell apopt 115.2 (no result: PfHsp90 yeast 2)
Cc1ccc(C(=O)Nc2nnc(-c3ccco3)o2)cc1C	none
C[C@@H]1CN([C@@H](C)CO)S(=O)(=O)c2ccc(Br)cc2O[C@@H]1CN(C)C(=O)c1ccccn1	none (no result: Beta cell apopt, CSC inhib, PfHsp90 yeast 2, Calb FLC)
CC(=O)NC12CC3CC(C1)CC(C(=O)N1CCN(c4ncccn4)CC1)(C3)C2	none
Cc1ccc2cc(C=C(C#N)C#N)c(N3CCCCC3)nc2c1	Calb FLC 58
O=C(N/N=C/c1cc(Cl)ccc1O)C(=O)Nc1ccccc1OC(F)(F)C(F)F	Beta cell apopt 89.4, CSC inhib 95.6, Shn3 3UTR inh 88.3 (no result: Calb FLC)
COc1ccc(C(=O)Nc2nc(-c3ccccn3)cs2)cc1S(=O)(=O)N1CCOCC1	none (no result: PfHsp90 yeast 2, Calb FLC)
S=C(NCCc1ccccc1)Nc1cccc2cnccc12	Shn3 3UTR inh 89 (no result: PfHsp90 yeast 2)
O=C(Nc1cccc(NC(=O)c2ccccc2Cl)c1)c1ccc([N+](=O)[O-])o1	Beta cell apopt 96.1, Calb FLC 79.5
O=C(NN=Cc1c(O)ccc2ccccc12)c1ccc2c(c1)OCO2	Shn3 3UTR inh 88.8 (no result: Calb FLC)
Cc1cc(C)n(-c2ccc3cccc(NS(C)(=O)=O)c3n2)n1	CSC inhib 86.9, Shn3 3UTR inh 90.1 (no result: Beta cell apopt)
COc1ccc(C(=O)/C=C2\Sc3ccccc3N2C)cc1	none
Cc1ccc(NC(=O)c2nc[nH]c2C(=O)NCCCNC(=O)c2[nH]cnc2C(=O)Nc2ccc(C)cc2)cc1	CSC inhib 113 (no result: Calb FLC)
CCOC(=O)C1(CCOc2ccccc2)CCN(Cc2ccc(OC)c(COC)c2)CC1	Shn3 3UTR inh 88 (no result: Beta cell apopt, CSC inhib)
CCOc1ccc(OCc2cccc(C(=O)Nc3ccc(CN4CCCCC4)cc3)c2)cc1	CSC inhib 78.8
COc1cccc(-c2nc(NC3CCCC3)c3ccccc3n2)c1O	PfHsp90 yeast 2 117, Shn3 3UTR inh 86
CCc1noc(C)c1C(=O)Nc1cc(Cl)ccc1N1CCOCC1	none (no result: CSC inhib)
O=C(O)c1cccc2c1C(=O)c1ccccc1-2	none (no result: Beta cell apopt, CSC inhib)
C=C[C@H](CC(C)C)N(Cc1ccccc1)S(=O)(=O)N(Cc1ccc(OC)cc1)[C@H](C=C)CC(C)C	Beta cell apopt 114.8 (no result: Calb FLC)
Cc1cc(N2CCN(C)CC2)nc2ccc(NC(=S)NCCC(C)C)cc12	CSC inhib 83
CCn1c(C)nc2cc(NC(=O)Nc3cccc(C(C)=O)c3)ccc21	none
O=c1cc(-c2ccc(C3CCCCC3)cc2)[nH][nH]1	PfHsp90 yeast 2 94.0
S=C(NCCSCc1ccc(Cl)cc1Cl)Nc1ccccc1	none
COc1cc(Br)cc(C(=O)N2CCc3ccccc32)c1OC	none (no result: Beta cell apopt, CSC inhib, PfHsp90 yeast 2, Calb FLC)
CC(C)N1CCc2c(sc(NC(=O)c3ccc(C(=O)c4ccccc4)cc3)c2C(N)=O)C1	none (no result: Beta cell apopt)
O=C(Nc1ccncc1)c1cccc(S(=O)(=O)N2CCc3ccccc32)c1	Shn3 3UTR inh 91.3
COc1ccc(CCn2c(C)cc3c(c2=O)C(c2ccc4c(c2)OCO4)C(C#N)=C(N)O3)cc1OC (configuration not stated)	Calb FLC 109
CC1CN(S(=O)(=O)c2cc(C(=O)N(C)Cc3cccs3)ccc2Cl)CC(C)O1 (configuration not stated)	none (no result: Calb FLC)
CCCn1c(=O)c(C#N)cn(C2CC2)c1=O	none
O=C1C=C(Nc2ccccc2O)c2ccccc2C1=O	Beta cell apopt 113.4, CSC inhib 99.1
CCCCCCCCCCS(=O)(=O)N/N=C/c1ccc([N+](=O)[O-])cc1	CSC inhib 86.0 (no result: PfHsp90 yeast 2)
